# c-Myc SMM: binds human c-Myc on microarray. small molecule microarray, His-c-Myc binding, anti-His fluorescence. calls only. 1.5% of 17,000 active;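 active means spot fluorescence over background with P-value below 7% in all four replicate spots, showing protein binding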
# Target sequence (P01106 whole entry, looked up): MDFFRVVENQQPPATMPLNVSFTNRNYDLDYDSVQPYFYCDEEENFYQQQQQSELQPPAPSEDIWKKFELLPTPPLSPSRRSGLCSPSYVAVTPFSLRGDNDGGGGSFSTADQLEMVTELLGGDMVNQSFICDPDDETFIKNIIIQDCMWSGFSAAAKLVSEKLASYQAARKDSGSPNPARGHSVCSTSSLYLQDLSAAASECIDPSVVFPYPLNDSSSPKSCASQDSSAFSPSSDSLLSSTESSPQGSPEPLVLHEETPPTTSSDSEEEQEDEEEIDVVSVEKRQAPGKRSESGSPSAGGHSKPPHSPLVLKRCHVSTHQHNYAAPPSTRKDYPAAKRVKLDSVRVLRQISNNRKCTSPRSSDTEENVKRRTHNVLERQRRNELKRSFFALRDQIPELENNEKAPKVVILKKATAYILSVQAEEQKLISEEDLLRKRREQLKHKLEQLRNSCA
# mut p53 SMM: binds human mutant p53 on microarray; 0.4% of 17,000 active; AID 624136; small molecule microarray binding, anti-GST fluorescence; calls only;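 active means compounds whose four printed spots each glow above background more than chance allows, each with a p-value under 7%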
# NFkB SMM: binders of human NF-kappa-B p105. P19838. Small molecule microarray, anti-His fluorescence binding. calls only. 1.3% of 17,000 active;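 active means spot fluorescence over background significantly raised, with a chance value under 7% in all four replicate spots of the compound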;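 further: probe protein is his-tagged human p50 processed subunit at 1 µg/ml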
# STAT3 binder: binds human STAT3 on microarray; 0.2% of 17,000 active; AID 624138; P40763; Small molecule microarray, His-STAT3 binding, anti-His fluorescence; calls only;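 active means compounds whose four printed spots each show fluorescence over background unusually high for their array block, chance value under 7%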
# Calls only; n = inactive; + = active, no number. The list is not random: actives were taken first. Their share in the collection is about 2.4%.
SMILES,c-Myc SMM,mut p53 SMM,NFkB SMM,STAT3 binder
Cc1noc(C)c1NC(=O)Nc1ccc2c(c1)C(=O)N([C@H](C)CO)C[C@H](C)[C@@H](CN(C)C(=O)C1CCCCC1)OCCCC[C@@H](C)O2,n,n,n,n
C[C@@H]1CN([C@@H](C)CO)C(=O)c2cccc(NC(=O)Nc3cccc4ccccc34)c2O[C@H]1CN(C)C(=O)Nc1ccc(C(F)(F)F)cc1,n,n,+,n
C[C@H](CO)N1C[C@H](C)[C@H](CN(C)C(=O)NC2CCCCC2)Oc2ncc(C#Cc3ccc(F)cc3)cc2C1=O,n,n,n,n
Cc1noc(C)c1S(=O)(=O)N(C)C[C@@H]1OCCCC[C@H](C)Oc2ccc(NC(=O)NC(C)C)cc2C(=O)N([C@H](C)CO)C[C@H]1C,+,n,+,n
CC1=C(CO)C(=O)OC([C@@H](C)[C@H]2CCC3C4CC=C5C[C@@H](O[C@@H]6O[C@H](CO)[C@@H](O)[C@H](O)[C@H]6O)C[C@H](O)[C@]5(C)C4CC[C@@]32C)C1 (some centres undefined),n,n,n,n
COc1c(-c2ccccc2)oc2c(CC=C(C)C)c3c(c(OC)c2c1=O)C=CC(C)(C)O3,n,n,n,n
CC1Oc2c3c(c4c(-c5ccccc5)cc(=O)oc4c2C(=O)C1C)OC(C)(C)C=C3 (centres undefined),n,n,+,n
CN(CC(=O)O)S(=O)(=O)c1cc(Cl)ccc1Cl,+,n,+,n
C[C@H](CO)N1C[C@H](C)[C@@H](CN(C)CC2CCCCC2)Oc2ccc(NC(=O)Nc3ccc4c(c3)OCO4)cc2C1=O,+,+,+,n
Cc1noc(C)c1NC(=O)Nc1ccc2c(c1)C(=O)N([C@@H](C)CO)C[C@@H](C)[C@@H](CN(C)C(=O)C1CCCCC1)OCCCC[C@@H](C)O2,n,n,n,+
O=C(NCc1ccco1)c1cc([N+](=O)[O-])ccc1Sc1nc2ccccc2[nH]1,n,n,n,n
C=CC1(C)C=C2CCC3C(C)(C)C(O[C@@H]4O[C@@H](CO)[C@H](O)[C@H]4O)CCC3(C)C2CC1O[C@@H]1O[C@H](C)[C@H](O)[C@H](O)[C@H]1O (some centres undefined),n,n,+,n
CCOc1ccccc1CNCCN1CCOCC1,+,n,n,n
C[C@H](CO)N1C[C@H](C)[C@H](CN(C)C(=O)NC2CCCCC2)Oc2c(NC(=O)Nc3ccc(F)cc3)cccc2C1=O,n,n,n,n
Cc1cccc(OCC(=O)NC(=S)Nc2ccc(C)cc2O)c1,n,n,n,n
COC(=O)c1cc(OC)c(OC)cc1NC(=S)N1CCC(C(N)=O)(N2CCCCC2)CC1,n,n,n,n
C[C@@H]1CN([C@@H](C)CO)C(=O)c2cccc(NC(=O)C3CCOCC3)c2O[C@H]1CN(C)Cc1ccc(Cl)c(Cl)c1,+,n,n,n
COc1cc(NC(=O)COc2ccccc2Cl)ccc1NC(=O)c1cc2ccccc2o1,n,n,n,n
Cc1noc(C)c1NC(=O)Nc1ccc2c(c1)C(=O)N([C@H](C)CO)C[C@H](C)[C@H](CN(C)C(=O)C1CCCCC1)OCCCC[C@H](C)O2,n,n,n,+
Cc1noc(C)c1NC(=O)Nc1ccc2c(c1)C(=O)N([C@H](C)CO)C[C@H](C)[C@@H](CN(C)C(=O)C1CCCCC1)OCCCC[C@H](C)O2,+,n,n,n
CNC[C@@H]1Oc2ncc(C#Cc3ccccc3)cc2C(=O)N([C@H](C)CO)C[C@@H]1C,+,n,+,n
C[C@H]1CN([C@@H](C)CO)C(=O)c2cccc(NC(=O)NC3CCCCC3)c2O[C@H]1CN(C)C(=O)Nc1ccc(C(F)(F)F)cc1,n,n,n,n
C=C1CCC2(C(=O)O)CCC3(C)C(=CCC4C5(C)C[C@@H](O)[C@H](O)C(C)(CO)C5CCC43C)C2C1C (some centres undefined),+,n,+,n
CC(C)NC(=O)N(C)C[C@@H]1OCCCC[C@@H](C)Oc2ccc(NC(=O)c3ccncc3)cc2C(=O)N([C@H](C)CO)C[C@H]1C,+,n,+,n
COC(=O)Nc1scc(-c2ccccc2)c1C(=O)NCc1ccco1,n,n,n,n
SMILES,c-Myc SMM,mut p53 SMM,NFkB SMM,STAT3 binder
C[C@H]1CCCCO[C@@H](CN(C)C(=O)CCC(F)(F)F)[C@@H](C)CN([C@@H](C)CO)C(=O)c2cc(NS(=O)(=O)c3ccccc3)ccc2O1,n,n,n,n
COC(=O)C1=COC(O[C@@H]2O[C@H](CO)[C@@H](O)[C@H](O)[C@H]2O)[C@@H]2[C@@](C)(O)[C@@H](OC(=O)/C=C\c3ccccc3)C[C@]12O (some centres undefined),n,n,n,n
C[C@H](CO)N1C[C@H](C)[C@@H](CN(C)C(=O)Nc2ccccc2)OCCCC[C@H](C)Oc2ccc(NC(=O)Nc3ccccc3)cc2C1=O,+,n,+,n
COc1ccc(S(=O)(=O)N(C)CC(=O)N2CCOCC2)cc1OC,n,n,n,n
COc1ccccc1NC(=O)c1ccccc1NC(=O)CCc1ccccc1,n,n,n,n
COc1ccc(OC)c(C2C(C(=O)c3ccco3)C(=O)C(=O)N2Cc2cccnc2)c1 (centres undefined),n,n,n,n
CO[C@@H]1CC(OC2CCC3(C)C(CCC45CCC(C6=CC(=O)OC6)C(C)(CCC43)C5=O)C2)O[C@H](C)[C@@H]1O[C@@H]1O[C@H](CO[C@@H]2O[C@H](CO)[C@@H](O)[C@H](O)[C@H]2O)[C@@H](O)[C@H](O)[C@H]1O (some centres undefined),n,n,n,n
COc1ccc(C#Cc2ccc3c(c2)[C@]2(C(=O)N3)[C@H](C(=O)N3CCc4cc(OC)c(OC)cc4C3)[C@H]3C(=O)O[C@H](c4ccccc4)[C@H](c4ccccc4)N3[C@@H]2c2ccccc2OCCO)cc1,n,n,n,n
C/C=C(\C)C(=O)O[C@@H]1[C@@H](OC(C)=O)C2[C@@]3(C)CC[C@H](OC4CC(OC)C(OC5CC(OC)C(OC6CC(OC)C(OC7OC(C)C(OC8OC(CO)C(O)C(O)C8O)C(OC)C7O)C(C)O6)C(C)O5)C(C)O4)CC3=CC[C@@]2(O)[C@@]2(O)CC[C@H](C(C)=O)[C@@]12C (some centres undefined),+,n,+,n
C[C@@H]1O[C@@H](O[C@H]2[C@H](O[C@H]3CC[C@@]4(C)C(CC[C@]5(C)C4CC=C4C6CC(C)(C)CC[C@]6(C(=O)O[C@@H]6O[C@H](CO[C@@H]7O[C@H](CO)[C@@H](O[C@@H]8O[C@@H](C)[C@H](O)[C@@H](O)[C@H]8O)[C@H](O)[C@H]7O)[C@@H](O)[C@H](O)[C@H]6O)CC[C@]45C)[C@]3(C)CO)OC[C@H](O)[C@@H]2O)[C@H](O)[C@H](O)[C@H]1O (some centres undefined),n,n,n,n
C[C@]12C[C@H](O)C3C(CC[C@@H]4C[C@H](O)CC[C@]34C)C1CC[C@@H]2C(=O)CO (some centres undefined),n,n,n,n
CC1CCC2(NC1)OC1CC3C4CC=C5CC(O[C@@H]6O[C@H](CO)[C@@H](O[C@@H]7O[C@@H](C)[C@H](O)[C@@H](O)[C@H]7O)[C@H](O)[C@H]6O)CCC5(C)C4CCC3(C)C1C2C (some centres undefined),n,n,+,n
COc1ccc(S(=O)(=O)N(C)CC(=O)O)cc1,+,n,n,n
COc1ccccc1-n1c(SCC(N)=O)nc2ccc(I)cc2c1=O,n,n,n,n
CC(Oc1ccc(C(=O)Nc2ccc(Cl)cc2)cc1)C(=O)Nc1cc(Cl)ccc1Cl (centres undefined),n,n,n,n
